According to PubChem BioAssay AID1159580 (chemical genetic matrix, 2015):
Several values for one entry are separate records, joined by “and”; a condition that tells them apart may be missing. Identical values can stand only once. Out of some 5,500 compounds screened, about 2,000 (36%) were called active. Not shown: some 18% with an inconclusive outcome. No stated cut-off is given here; in the data, active means normalized growth mostly below about 0.91 (no sharp cut-off); inconclusive means no clear call, values can overlap the other calls; inactive means mostly above about 0.92. The list shows a part of the results.

Experiment: chemical genetic growth profiling, strain panel (AID 1159580);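 further: tested at 20 µM; growth read once vehicle control cultures reached saturation at 30 °C; 1 = growth at the plate median or of vehicle wells; lower values mean less growth of the strain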
Conditions: S. cerevisiae deletion strains, growth OD

Measured: normalized growth

CS(=O)(=O)OCCCCOS(C)(=O)=O
inactive: locus YAL013W, strain DEP1, active compounds read low 0.954 | locus YAL021C, strain ccr4, active compounds read low 0.999 | locus YAL026C, strain drs2, active compounds read low 1.02 | locus YAL030W, strain snc1, active compounds read low 1.03 | locus YBL061C, strain skt5, active compounds read low 1.01 | locus YBR021W, strain FUR4, active compounds read low 1.01 | locus YBR023C, strain chs3, active compounds read low 1.01 | locus YBR171W, strain sec66, active compounds read low 1.03 | locus YBR229C, strain ROT2, active compounds read low 0.994 | locus YBR231C, strain swc5, active compounds read low 0.993 | locus YBR279W, strain paf1, active compounds read low 1.01 | locus YCL011C, strain gbp2, active compounds read low 1.04 | locus YCL016C, strain dcc1, active compounds read low 1.05 | locus YCL029C, strain bik1, active compounds read low 0.956 | locus YCL069W, strain vba3, active compounds read low 1.03 | locus YCR088W, strain abp1, active compounds read low 1.02 | locus YDL005C, strain med2, active compounds read low 1.01 | locus YDL035C, strain GPR1, active compounds read low 1.02 | locus YDL040C, strain nat1, active compounds read low 1 | locus YDL074C, strain BRE1, active compounds read low 0.901 | locus YDL101C, strain DUN1, active compounds read low 0.948 | locus YDL185W, strain tfp1, active compounds read low 0.918 | locus YDL192W, strain arf1, active compounds read low 0.942 | locus YDR001C, strain nth1, active compounds read low 1.01 | locus YDR069C, strain doa4, active compounds read low 1.02 | locus YDR101C, strain arx1, active compounds read low 0.961 | locus YDR137W, strain rgp1, active compounds read low 1.03 | locus YDR159W, strain sac3, active compounds read low 0.996 | locus YDR162C, strain NBP2, active compounds read low 0.961 | locus YDR195W, strain ref2 0.973 | locus YDR297W, strain sur2, active compounds read low 1.05 | locus YDR318W, strain mcm21, active compounds read low 0.962 | locus YDR334W, strain swr1, active compounds read low 1.01 | locus YDR335W, strain msn5, active compounds read low 1.04 | locus YDR388W, active compounds read low 0.963 | locus YDR392W, strain spt3, active compounds read low 1.04 | locus YDR502C, strain sam2, active compounds read low 0.973 | locus YEL003W, strain gim4, active compounds read low 1.03 | locus YEL037C, strain rad23, active compounds read low 1.02 | locus YEL061C, strain CIN8 (second series), active compounds read low 1.01 | locus YEL061C, strain CIN8, active compounds read low 0.979 | locus YER015W, strain faa2, active compounds read low 0.998 | locus YER016W, strain bim1, active compounds read low 1.03 | locus YER110C, active compounds read low 0.93 | locus YER111C, strain swi4, active compounds read low 1.02 | locus YER155C, strain BEM2 (second series), active compounds read low 1.02 | locus YER155C, strain BEM2, active compounds read low 1 | locus YER167W, strain BCK2, active compounds read low 1.01 | locus YFR010W, strain ubp6, active compounds read low 0.996 | locus YGL078C, strain dbp3, active compounds read low 0.987 | locus YGL086W, strain mad1, active compounds read low 0.954 | locus YGL167C, strain pmr1, active compounds read low 1.05 | locus YGL173C, strain kem1, active compounds read low 1.01 | locus YGL227W, strain vid30, active compounds read low 1.02 | locus YGL240W, strain doc1, active compounds read low 1.05 | locus YGL248W, strain PDE1, active compounds read low 0.95 | locus YGL253W, strain hxk2, active compounds read low 1.03 | locus YGR078C, strain PAC10, active compounds read low 0.935 | locus YGR135W, strain pre9, active compounds read low 0.934 | locus YGR252W, strain gcn5, active compounds read low 0.861 | locus YHR013C, strain ard1, active compounds read low 1.09 | locus YHR027C, strain rpn1, active compounds read low 1 | locus YHR030C, strain SLT2, active compounds read low 0.979 and 1 | locus YHR079C, strain IRE1 (second series), active compounds read low 0.952 | locus YHR079C, strain IRE1, active compounds read low 0.994 | locus YHR094C, strain hxt1, active compounds read low 0.981 | locus YHR129C, strain ARP1, active compounds read low 0.969 | locus YHR142W, strain chs7, active compounds read low 1.07 | locus YHR200W, strain rpn10, active compounds read low 0.948 | locus YIL066C, strain RNR3, active compounds read low 1 | locus YIL073C, strain SPO22, active compounds read low 0.907 | locus YIL125W, strain kgd1, active compounds read low 0.981 | locus YIR030C, strain dcg1, active compounds read low 0.962 | locus YJL092W, strain hpr5, active compounds read low 1.03 | locus YJL095W, strain BCK1 (second series), active compounds read low 1.05 | locus YJL095W, strain BCK1, active compounds read low 0.833 and 0.987 | locus YJL115W, strain asf1, active compounds read low 1.01 | locus YJL129C, strain trk1, active compounds read low 0.999 | locus YJL134W, strain LCB3, active compounds read low 0.986 | locus YJL154C, strain vps35, active compounds read low 1.02 | locus YJL166W, strain qcr8, active compounds read low 1.01 | locus YJL168C, strain set2, active compounds read low 0.955 | locus YJL187C, strain SWE1 (second series), active compounds read low 0.933 | locus YJL187C, strain SWE1, active compounds read low 1.03 | locus YJR043C, strain POL32, active compounds read low 1.01 | locus YJR066W, strain TOR1, active compounds read low 0.985 | locus YKL009W, strain mrt4, active compounds read low 0.967 | locus YKL068W, active compounds read low 0.99 | locus YKL085W, strain MDH1 (second series), active compounds read low 0.975 | locus YKL085W, strain MDH1, active compounds read low 0.975 | locus YKL160W, strain elf1, active compounds read low 1.05 | locus YKL190W, strain CNB1, active compounds read low 0.977 | locus YKR026C, strain gcn3, active compounds read low 1.02 | locus YKR091W, strain srl3, active compounds read low 1.03 | locus YLL001W, strain dnm1, active compounds read low 1.03 | locus YLL026W, active compounds read low 1.03 | locus YLL041C, strain sdh2, active compounds read low 1.02 | locus YLR027C, strain aat2, active compounds read low 1.04 | locus YLR039C, strain RIC1, active compounds read low 0.985 | locus YLR058C, strain SHM2, active compounds read low 0.969 | locus YLR102C, strain apc9, active compounds read low 0.972 | locus YLR113W, strain HOG1, active compounds read low 0.961 | locus YLR221C, strain rsa3, active compounds read low 1.07 | locus YLR258W, strain gsy2, active compounds read low 1.07 | locus YLR262C, strain YPT6 (second series), active compounds read low 1.04 | locus YLR262C, strain YPT6, active compounds read low 1.02 | locus YLR268W, strain sec22, active compounds read low 0.95 | locus YLR320W, strain mms22, active compounds read low 0.999 | locus YLR330W, strain CHS5, active compounds read low 0.957 | locus YLR342W, strain FKS1 (second series), active compounds read low 1.08 | locus YLR342W, strain FKS1, active compounds read low 1.02 | locus YLR357W, strain rsc2, active compounds read low 1.05 | locus YLR370C, strain arc18, active compounds read low 1.03 | locus YLR371W, strain rom2, active compounds read low 0.939 | locus YLR384C, strain iki3, active compounds read low 1.01 | locus YLR418C, strain cdc73, active compounds read low 0.872 | locus YML016C, strain PPZ1, active compounds read low 0.981 | locus YML032C, strain rad52, active compounds read low 0.97 | locus YML120C, strain ndi1, active compounds read low 1.03 | locus YML124C, strain tub3, active compounds read low 0.967 | locus YMR058W, strain fet3, active compounds read low 1.01 | locus YMR078C, strain ctf18, active compounds read low 0.942 | locus YMR125W, strain sto1, active compounds read low 1.03 | locus YMR129W, active compounds read low 1.02 | locus YMR205C, strain PFK2, active compounds read low 1.01 | locus YMR223W, strain ubp8, active compounds read low 0.934 | locus YMR231W, strain pep5, active compounds read low 1.02 | locus YMR307W, strain GAS1, active compounds read low 0.984 | locus YNL067W, strain RPL9B, active compounds read low 0.928 | locus YNL071W, strain lat1, active compounds read low 1.01 | locus YNL128W, strain TEP1, active compounds read low 0.909 | locus YNL153C, strain GIM3, active compounds read low 0.938 | locus YNL183C, strain NPR1, active compounds read low 0.932 | locus YNL209W, strain ssb2, active compounds read low 1.01 | locus YNL233W, strain BNI4, active compounds read low 0.889 | locus YNL248C, strain rpa49, active compounds read low 1.06 | locus YNL250W, strain rad50, active compounds read low 0.964 | locus YNL271C, strain bni1, active compounds read low 0.955 | locus YNL298W, strain CLA4, active compounds read low 0.979 | locus YNL307C, strain MCK1, active compounds read low 0.963 | locus YNL322C, strain KRE1 (second series), active compounds read low 1.04 | locus YNR049C, strain mso1, active compounds read low 1.02 | locus YOL006C, strain TOP1, active compounds read low 0.696 | locus YOL012C, strain htz1 0.364 | locus YOL147C, strain pex11, active compounds read low 0.972 | locus YOR001W, strain rrp6, active compounds read low 1.03 | locus YOR061W, strain CKA2, active compounds read low 0.987 | locus YOR069W, strain VPS5, active compounds read low 0.986 | locus YOR070C, strain gyp1, active compounds read low 1.01 | locus YOR080W, strain dia2, active compounds read low 1.05 | locus YOR083W, strain WHI5, active compounds read low 1.05 | locus YOR106W, strain vam3, active compounds read low 1.03 | locus YOR136W, strain idh2, active compounds read low 0.977 | locus YOR144C, strain elg1, active compounds read low 0.984 | locus YOR184W, strain ser1, active compounds read low 0.989 | locus YOR231W, strain MKK1, active compounds read low 1 | locus YOR265W, strain rbl2, active compounds read low 1.01 | locus YOR270C, strain vph1, active compounds read low 1.07 | locus YOR290C, strain snf2, active compounds read low 1.06 | locus YOR316C, strain cot1, active compounds read low 0.972 | locus YPL051W, strain arl3, active compounds read low 1.02 | locus YPL078C, strain atp4, active compounds read low 1.02 | locus YPL106C, strain sse1, active compounds read low 1.05 | locus YPL240C, strain hsp82, active compounds read low 1.02 | locus YPL256C, strain CLN2, active compounds read low 0.99 | locus YPR119W, strain clb2, active compounds read low 0.951 | locus YPR141C, strain kar3, active compounds read low 0.957 | locus YPR163C, strain tif3, active compounds read low 0.962 | locus YPR167C, strain met16, active compounds read low 0.975 | strain wtn01, active compounds read low 0.953
active: locus YBR009C, strain hhf1, active compounds read low 1.11 [resistant] | locus YJL164C, strain tpk1, active compounds read low 1.09 [resistant] | locus YKR001C, strain vps1, active compounds read low 0.89 | locus YNR052C, strain pop2, active compounds read low 0.908
